Laboratory results reported in PubChem BioAssay.

What follows are molecules tested against NADPH oxidase 2 (Homo sapiens) (UniProt P04839) (assay: compounds shifting NOX2 Amplex Red fluorescence – cell-based, HEK293-NOX2, PMA-stimulated, NOX inhibitor project, primary screen (AID 1159; further: test concentration not given here)). Settings: 45 min, higher = more signal, called active from +8 up or from −8 down.
Sequence of NADPH oxidase 2 (Homo sapiens) (P04839 whole entry, looked up): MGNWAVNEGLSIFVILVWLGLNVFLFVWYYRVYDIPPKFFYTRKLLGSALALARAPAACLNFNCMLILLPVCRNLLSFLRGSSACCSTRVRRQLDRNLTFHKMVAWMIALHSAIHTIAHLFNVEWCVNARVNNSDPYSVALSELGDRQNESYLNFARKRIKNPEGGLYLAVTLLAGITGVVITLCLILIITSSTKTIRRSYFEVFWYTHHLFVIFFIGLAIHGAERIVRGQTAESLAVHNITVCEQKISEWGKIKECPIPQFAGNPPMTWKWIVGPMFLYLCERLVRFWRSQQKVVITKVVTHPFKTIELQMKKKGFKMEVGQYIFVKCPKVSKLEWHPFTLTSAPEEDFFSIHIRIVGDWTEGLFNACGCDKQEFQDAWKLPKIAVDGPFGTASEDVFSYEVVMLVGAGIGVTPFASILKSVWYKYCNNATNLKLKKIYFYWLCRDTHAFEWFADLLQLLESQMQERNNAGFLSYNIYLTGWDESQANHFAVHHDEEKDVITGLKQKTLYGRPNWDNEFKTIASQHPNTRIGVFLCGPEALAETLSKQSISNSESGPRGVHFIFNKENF

z-score, inactive:
C=CC[C@@]12N=C(c3ccc(OCCCO)cc3)O[C@@H]1c1ccccc1N(CCS(=O)(=O)c1ccccc1)C2=O -1.55
CN(C)CCCNC(=O)[C@@]1(C)c2ccccc2C(=O)N(Cc2cc(C(F)(F)F)cc(C(F)(F)F)c2)[C@H]1c1ccc(CO)cc1 0.0342
CC(C)NC(=O)[C@@]1(C)c2ccccc2C(=O)N(C(C)C)[C@H]1c1ccc(CO)cc1 -0.0231
O=C(N1CCCCC1)[C@@]1(Cc2ccccc2)COC(c2ccc(OCCCO)cc2)=N1 -4.59
O=C1C[C@@](C(=O)NCC(F)(F)F)(c2ccc([N+](=O)[O-])cc2)[C@@H](c2ccc(CO)cc2)N1C1CCCCC1 0.166
O=C1c2ccccc2[C@](Cc2ccccc2I)(C(=O)NCc2ccccc2)[C@H](c2ccc(CO)cc2)N1C1CCCCC1 1.65
C=CC[C@@]1(C(=O)N2CCCCC2)N=C(c2ccc(OCCCO)cc2)O[C@@H]1c1ccccc1 -0.432
C=CCOC(=O)[C@@H]1[C@H]2C(=O)O[C@H](c3ccccc3)[C@H](c3ccccc3)N2[C@H](c2ccc(OCCOC(=O)[C@H]3C[C@H]4C(=O)N[C@@H](CCCC[N+](C)(C)C)C(=O)N4[C@H]3c3ccc(O)cc3)cc2)[C@@]12C(=O)Nc1ccc(I)cc12 1.4
C[C@H]1ON(c2ccc(C(=O)OC(C)(C)C)cc2)[C@@H](c2ccc(O)cc2)[C@@H]1C(=O)N1C(=O)OC[C@@H]1c1ccccc1 -0.414
Cc1c(NC(=O)/C(C#N)=C/C=C/c2ccccc2[N+](=O)[O-])c(=O)n(-c2ccccc2)n1C -0.235
CC(C)(C)OC(=O)CC[C@]1(C(=O)NCCN2CCOCC2)N=C(c2ccc(OCCCO)cc2)O[C@H]1c1ccccc1N=[N+]=[N-] -2.46
CCOC(=O)[C@H]1C/C=C/C[C@H](C(=O)OCC)C(=O)O[C@H]2[C@@H](OC)O[C@H](CO)[C@@H](OC(=O)Nc3ccc(OC)cc3)[C@@H]2OC1=O -2.43
O=C1NC(=O)C2C1C=CC(C(O)c1c(F)cccc1Cl)N2Nc1ccccn1 (centres undefined) -1.84
COc1ccc([Si](C)(C)[C@@H]2[C@@H](CCO)O[C@]3(C(=O)N(Cc4cccc(N5C(=O)c6ccccc6Oc6ccccc65)c4)c4ccccc43)[C@H]2C)cc1 0.423
Cc1ccc(S[C@]2(C(=O)NCc3ccccc3)CC(=O)N(C(C)C)[C@@H]2c2ccc(CO)cc2I)cc1 2.05
CC(C)CCC[C@@H](C)[C@H]1CC[C@@]2(C)C3=C(CC[C@]12C)[C@@]1(C)CC[C@H](OC(=O)c2ccc(Br)cc2)C(C)(C)C1CC3 (some centres undefined) -1.07
NC(=O)N1C(=O)C2C(C1=O)C1C=C(c3ccc(CO)cc3)C2C(C2CC2)N1Cc1sc2ccccc2c1Cl (centres undefined) 2.51
C=CCN1C(=O)[C@@]2(O[C@@H](CCn3cc([C@H](O)c4ccccc4)nn3)[C@H]([Si](C)(C)c3ccc(OC)cc3)[C@H]2C)c2ccccc21 0.997
CC1CC/C=C\[C@H]2OC34C=CCN(CCN5CCOCC5)C(=O)[C@H]3N(CCO)C(=O)[C@@H]4C2C(=O)O1 (some centres undefined) 0.994
C=CCOC(=O)[C@H]1[C@@H]2C(=O)O[C@@H](c3ccccc3)[C@@H](c3ccccc3)N2[C@@H](c2ccc(OCCOC(=O)[C@H]3C[C@H]4C(=O)N[C@@H](Cc5ccccc5)C(=O)N4[C@H]3c3ccc(O)cc3)cc2)[C@]12C(=O)Nc1ccc(I)cc12 2.07
COc1ccc(C#Cc2ccc3c(c2)[C@]2(C(=O)N3)[C@H](C(=O)N3CCc4cc(OC)c(OC)cc4C3)[C@H]3C(=O)O[C@H](c4ccccc4)[C@H](c4ccccc4)N3[C@@H]2c2ccc(O)cc2)cc1 1.32
O=C1O[C@@H](c2ccccc2)[C@@H](c2ccccc2)N2[C@@H](c3ccccc3OCCO)[C@]3(C(=O)Nc4ccccc43)[C@@H](C(=O)NC[C@H](O)c3ccccc3)[C@H]12 1.43
C[C@]1(C(=O)NC2CC2)c2ccccc2C(=O)N(Cc2ccc(OC(F)(F)F)cc2)[C@H]1c1ccc(CO)cc1 0.264
NC(=O)NCC#Cc1ccc2c(c1)[C@]1(C(=O)N2)[C@H](C(=O)Nc2nc3ccccc3s2)[C@H]2C(=O)O[C@H](c3ccccc3)[C@H](c3ccccc3)N2[C@@H]1c1ccc(O)cc1 -0.23
